High-throughput results: PubChem, National Center for Advancing Translational Sciences (NCATS)
FUS suppressor: qHTS for Suppressors of FUS Proteinopathy: Primary screen using FUS-linked yeast assay; S. cerevisiae FUS-expressing, growth rescue, OD600, 24 h; Potency, µM (titrated, usually from 76.6 µM), usual class: activators; 0.24% of 390,000 active;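 also: plate controls were DMSO vehicle for no effect and reference control for full effect; nearly all actives have a fitted effect of over 55% in size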
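Absorbance at 600 nm, taken 24hr after compound addition, measured rescue of FUS-yeast growth at 30C. Induction used 2% galactose with seeding at OD 0.005. Controls: CP55940 from 92uM final, DMSO only.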
Mito fusion yeast: qHTS Assay for Small Molecule Inhibitors of Mitochondrial Division or Activators of Mitochondrial Fusion. S. cerevisiae fusion-defective mutant growth rescue, CellTiterGlo 48 h. 0.23% of 320,000 active. Potency, µM (top dose mostly 46.1 µM), without a hit: at the highest dose growth rescue (activation), most hits filed as activators. AID 485298, 2010; also: % of control where 0% means no effect; nearly all actives have a fitted effect of over 45% in size
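Yeast fusion mutant, YPEG (non-fermentable carbon), compound, 48 h at 37C non-permissive; CellTiterGlo added, 10 min RT, luminescence read. Rescued growth = division inhibition.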
aSyn rescue: qHTS of alpha-syn Inhibitors | Yeast expressing alpha-synuclein, growth rescue, BacTiter-Glo, 24 h | Potency, µM (titrated, usually from 46.1 µM), for the others: at the top dose growth rescue (activation), actives largely listed as activators | 0.14% of 370,000 active | AID 652106, 2013; also: % of control where 0% means no effect; nearly all actives have a fitted effect of over 65% in size
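Screening used galactose-induced yeast with toxic alpha-synuclein levels, exposed to compound for 24 hr at 30 deg C. Cell growth, read with BacTiter-Glo luminescence, gave the measured signal.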
Abeta rescue: qHTS for compounds that reverse cellular toxicity of Amyloid beta (A-beta) peptide in yeast: Primary Screen; yeast expressing A-beta42, growth rescue, OD600, 48 h; response scale: 0% DMSO, 100% iron-clioquinol control; Potency, µM (highest dose often 46.1 µM), most hits filed as activators; 0.063% of 410,000 active; also: nearly all actives have a fitted effect of over 55% in size
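Growth rescue measured by 600 nm absorbance after 48 h yeast culture at 30 C with compound. Values normalized between DMSO and an equimolar ferric chloride plus clioquinol control.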
TDP43 rescue: qHTS of TDP-43 Inhibitors; TDP-43 expressing yeast growth rescue, BacTiter-Glo, 24 h; Potency, µM (highest dose often 46.1 µM), inactives show top-dose growth rescue (activation), hits mostly activators; 1.8% of 410,000 active; AID 652104, 2013; also: % of control where 0% means no effect; nearly all actives have a fitted effect of over 50% in size
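Growth rescue of TDP-43-toxic yeast measured as ATP luminescence (BacTiter-Glo). Cells grown to mid-log in raffinose, induced in galactose at OD600=0.02, exposed to compound 24 hr at 30 deg C.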
An asterisk follows results filed as active; i = inactive; ? = inconclusive; nt = no result shown; [ ] = another dose, or the depositor's remark. The list is not random: actives were taken first. Their share in the collection is about 2.2%. Calls follow the shape of the dose curve; as a rule, active = well fitted curve in the direction sought with a large enough effect; inconclusive = small, poorly fitted or top-dose-only effect, or another doubt; inactive = no such curve, though single readings can be large; an effect the other way counts as inactive or inconclusive. Potency is read from the fitted curve at half-maximal effect.

SMILES | FUS suppressor | Mito fusion yeast | aSyn rescue | Abeta rescue | TDP43 rescue
Cc1cc2c(cc1NC(=O)c1ccccc1Cl)n(C)c(=O)c(=O)n2C | i | nt | nt | i | -0.7%
Cn1c(N)nc(N)c(NC=O)c1=O | i | nt | -0.6% | i | ?
OCCCn1c(C2CCCN2c2nc(-c3ccc(F)cc3)cs2)nc2cc(Cl)c(Cl)cc21 (configuration not stated) | 35.5µM* | nt | -5.3% | i | 15.4%
O=c1nc(-c2ccccc2)c2cc(SC(F)F)ccc2[nH]1 | i | 1.6% | 4.6% | i | 16.5%
CNc1cc(-c2cc(OC)ccc2OC)ncn1 | i | nt | -0.2% | i | 3.2%
Cn1nnnc1Sc1ncnc2scc(-c3ccc(Br)cc3)c12 | i | nt | nt | i | nt
CC(=O)Nc1ccc(NC(=O)[C@@H](NC(=O)c2ccccc2F)C(C)C)cc1 | i | 7.2% | 0.8% | i | -6.5%
COC(=O)[C@]12C[C@H](CC(=O)NCC3CCCCC3)C(=O)N(Cc3cccc4ccccc34)C1=C[C@H](C(C)(C)C)O[C@@H]2C | i | nt | nt | nt | nt
CCC(NC(=O)CCc1c(C)c2cc3c(C)c(C)oc3cc2oc1=O)C(=O)N[C@@H](Cc1ccccc1)C(=O)O (some centres not stated) | 28.2µM* | -2.7% | 4.9% | i | -0.3%
CCOC(=O)N1CCN(C(=O)C[C@@H]2C[C@@]3(C(=O)OC)CCCCC=C3N(Cc3ccccc3)C2=O)CC1 | i | nt | -2.4% | i | 5.9%
Cc1ccc(O)c(C(=O)/C=C/c2ccc3c(c2)OCCO3)c1 | i | 4.9% | -1.8% | i | 17.8µM*
O=S(=O)(NCCNCC=Cc1ccc(Br)cc1)c1cccc2cnccc12 | nt | nt | -0.2% | nt | nt
CN=C1S/C(=C\c2cccc(Cl)c2Cl)C(=O)N1C | i | nt | 11.2% | i | 12.6µM*
COc1ccc(C=CC(=O)c2ccc(OC)c(OC)c2)cc1O | i | nt | ? | i | ?
O=[N+]([O-])c1ccc(N2CCN(Cc3ccccc3)CC2)c2c1no[n+]2[O-] | i | nt | 13.5% | i | 35.5µM*
Cc1cccc2c1nc(-c1ccccc1)n1cnnc21 | i | 0.0% | 1.8% | i | 14.1µM*
Cc1cccc(CCNc2ncnc3onc(-c4ccc(Cl)cc4)c23)c1 | i | nt | nt | i | 35.5µM*
O=C(Nc1ccc(F)cc1)c1ccc2ncsc2c1 | i | -47.5% | -19.6% | i | 25.1µM*
O=C(c1ccc(COc2ccccc2Cl)o1)N1CCN(c2ccccc2)CC1 | i | 13.6% | 22.9% | i | 35.5µM*
Cc1cccc([C@@H]2[C@@H]3C(=O)N(Cc4ccccc4)C(=O)[C@@H]3[C@]3(Cc4ccccc4)C(=O)N(c4cccc(F)c4)C(=O)N23)c1 | i | -7.1% | -2.4% | i | -8.3%
O=[N+]([O-])c1nn(-c2ccc3c(c2)OCCO3)n(O)c1=NCc1ccc(F)cc1 | nt | ? | -21.8% | i | -11.7%
Cc1nn(Cc2ccccc2Cl)c(C)c1C(=O)NC1=NCCS1 | i | 10.9% | -13.4% | i | 14.4%
COc1ccc(C2NC(c3ccc(OC)cc3OC)C(C)C(=O)C2C)c(OC)c1 (configuration not stated) | i | -0.7% | -0.3% | i | 15.1%
Cc1nn(-c2ccccc2)c(N2CCCC2)c1/C=N/NC(=O)c1ccccc1O | i | -5.4% | -6.9% | i | 4.6%
CCOc1ccccc1C(=O)NCCN1CCC(n2c(=O)[nH]c3ccccc32)CC1 | i | nt | -0.4% | i | -14.7%
SMILES | FUS suppressor | Mito fusion yeast | aSyn rescue | Abeta rescue | TDP43 rescue
O=C(Nc1cc(Cl)cc(Cl)c1)c1cc(S(=O)(=O)NC2CCCC2)ccc1F | i | nt | nt | i | 20µM*
O=C(O)c1cc2[nH]c3c(c2cc1Cl)CCCC3 | i | -2.4% | 20µM* | i | nt
COc1ccccc1NC(=O)CSC1=Nc2ccccc2C2=NC(CCC(=O)NCc3cccs3)C(=O)N12 (configuration not stated) | i | nt | nt | i | ?
CC(=O)c1cccc(Nc2ccc(Br)cc2)c1 | i | nt | -13.1% | i | 14.1µM*
CCCCN(C)C(=S)Nc1ccc(Oc2ccccc2)cc1 | nt | 17.9% | -2.5% | i | -10.6%
CS(=O)(=O)N(CC(=O)O)c1cc(C(F)(F)F)ccc1Cl | i | 3.5% | -12.4% | i | 5.8%
CC(=O)c1ccccc1OCCn1nnc(-c2ccc(C)cc2)n1 | i | 20.5% | 12.2% | i | 25.1µM*
CCCN(CCC)S(=O)(=O)c1ccc2c(c1)N(CC(=O)NCc1ccc(F)cc1Cl)C(=O)CS2 | ? | -3.3% | nt | i | -17.6%
CC(C)(C)OC(=O)N1CCC(c2c(C(=O)NCC3CCN(C4CCCC4)C3)cnn2-c2ccc(F)cc2)CC1 (configuration not stated) | i | -19.6% | 4.9% | i | 3.5%
Cc1nc(COc2ccccc2Cl)sc1-c1ccnc(N)n1 | i | 3.6% | 12.5% | i | 11.2µM*
Cc1ccc(NC(=O)COc2ccccc2C#N)cc1S(=O)(=O)N1CCCCCC1 | i | 29.5% | -0.1%[1.84 µM] | i | 28.2µM*
Cc1csc(NC(=O)C(Cc2ccccc2)n2cccc2)n1 (configuration not stated) | i | 2.8% | -8.3% | ? | 12.6µM*
Cc1cccc(-c2nc3ccccc3n2Cc2ccccc2)c1 | i | nt | nt | i | 11.2µM*
O=C(Cc1c(Cl)cccc1Cl)Nc1ccncc1 | i | 2.9% | 2.1% | i | -16.4%
COc1cccc(C(=O)NC(=S)Nc2ccccc2N2CCOCC2)c1 | nt | 0.3% | 15.7% | i | 12.6µM*
CC[C@]12c3[nH]c4cc(CCC(=O)N(C)C)ccc4c3CCN1C(=O)[C@@H](CC(=O)NCc1ccc(OC)c(OC)c1)C[C@@H]2C(=O)N1CCN(C(=O)c2ccco2)CC1 | i | nt | 3.1% | i | 5.0%
O=C(O)c1cccnc1C(=O)N1CCc2c([nH]c3ccccc23)C1C(F)(F)F (configuration not stated) | i | -2.1% | -1.1% | i | -7.4%
COC(=O)c1cc(C)nc2c1c(=O)nc(SCc1c(C)cc(C)cc1C)n2C1CC1 | i | nt | nt | i | ?
O=C(CCCCCBr)N1CCC(CC2CC(c3ccc(Cl)cc3)=NO2)(C(=O)NCC2CCCCC2)CC1 (configuration not stated) | i | 1.0% | 0.8% | i | 13.5%
Clc1cccc(CNc2ccn3nc(-c4cccs4)cc3n2)c1 | i | nt | ? | ? | 17.8µM*
COc1ccc(CCNC(=O)Cn2c(=O)nc(-c3ccccc3F)c3cc(Cl)ccc32)cc1OC | i | nt | nt | i | 13.2%
O=C(Nc1cc(Sc2nc3ccccc3s2)cc([N+](=O)[O-])c1)c1ccccc1 | nt | ? | 3.9% | i | 0.0%
COc1ccccc1NC(=O)CSc1ncn(-c2ccccc2)n1 | nt | 7.6% | 6.3% | i | 10µM*
CCOC(=O)c1ccc(NC(=S)N2CCSC2c2ccc(Br)cc2)cc1 (configuration not stated) | i | 22.4µM* | -10.8% | ? | 9.3%
